Assay results from the supplement of paper PMC10849652.
About 7,900 targets were measured; listed, in parts, are those with a hit and a random draw of the rest. About 0.6% of all pairs of compound and target were hits.

Columns and labels:
Assay in all cases: log2 fold change, soluble protein after heating vs DMSO (PISA); higher = thermal stabilisation; K562 cells, 10 uM, 30 min; active = over 0.2 and 3.5 SD of the protein, either way, in both replicates (recomputed)
saracatinib = compound: CN1CCN(CCOc2cc(OC3CCOCC3)c3c(Nc4c(Cl)ccc5c4OCO5)ncnc3c2)CC1 [saracatinib]
Procedure, shortened: (§1)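 For each measurement, 10 μM compound was applied for 30 min to K562 cells at 2×10^6 cells/mL. Aliquots were heated for 3 min across 48°C-58°C, pooled, and extracted in PBS with 0.5% NP-40 at 4°C; the supernatant after 21,000xg for 90 min was soluble protein. This was quantified by TMTpro 16plex LC-MS/MS with channel sums equalised, and thermal stability was reported relative to control samples from duplicates, on a log2 fold-change scale.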

sotrastaurin = compound: CN1CCN(c2nc(C3=C(c4c[nH]c5ccccc45)C(=O)NC3=O)c3ccccc3n2)CC1 [sotrastaurin]
Procedure, shortened: as §1

alvocidib = compound: CN1CC[C@H](c2c(O)cc(O)c3c(=O)cc(-c4ccccc4Cl)oc23)[C@H](O)C1 [alvocidib]
Procedure, shortened: as §1

Tubastatin A = compound: CN1CCc2c(c3ccccc3n2Cc2ccc(C(=O)NO)cc2)C1 [Tubastatin A]
Procedure, shortened: as §1

[1] = compound: CNC(=O)C1=CC=CC=C1NC2=NC(=NC=C2Cl)NC3=C(C=C(C=C3)N4CCOCC4)OC
Procedure, shortened: as §1

defactinib = compound: CNC(=O)c1ccc(Nc2ncc(C(F)(F)F)c(NCc3nccnc3N(C)S(C)(=O)=O)n2)cc1 [defactinib]
Procedure, shortened: as §1

rucaparib = compound: CNCc1ccc(-c2[nH]c3cc(F)cc4c3c2CCNC4=O)cc1 [rucaparib]
Procedure, shortened: as §1

[2] = compound: CNc1nc(-c2ccc3c(N)n[nH]c3c2)cc(N2C[C@@H](C(=O)NC3CCCCC3)CC[C@H]2C)n1
Procedure, shortened: as §1

encorafenib = compound: COC(=O)N[C@@H](C)CNc1nccc(-c2cn(C(C)C)nc2-c2cc(Cl)cc(NS(C)(=O)=O)c2F)n1 [encorafenib]
Procedure, shortened: as §1

[3] = compound: COC(=O)[C@H](CCSC)NC(=O)C1=C(C=C(C=C1)NC[C@H](CS)N)C2=CC=CC=C2
Procedure, shortened: as §1

Measured: log2 fold change

MAGI1 (UniProt Q96QZ7)
inactive: saracatinib -0.013 | sotrastaurin -0.064 | alvocidib -0.019 | Tubastatin A -0.017 | [1] 0.021 | defactinib -0.007 | rucaparib 0.012 | [2] 0.024 | encorafenib 0.059 | [3] -0.009

LONP2 (UniProt Q86WA8)
Chain of UniProt Q86WA8 (Q86WA8 whole entry, looked up): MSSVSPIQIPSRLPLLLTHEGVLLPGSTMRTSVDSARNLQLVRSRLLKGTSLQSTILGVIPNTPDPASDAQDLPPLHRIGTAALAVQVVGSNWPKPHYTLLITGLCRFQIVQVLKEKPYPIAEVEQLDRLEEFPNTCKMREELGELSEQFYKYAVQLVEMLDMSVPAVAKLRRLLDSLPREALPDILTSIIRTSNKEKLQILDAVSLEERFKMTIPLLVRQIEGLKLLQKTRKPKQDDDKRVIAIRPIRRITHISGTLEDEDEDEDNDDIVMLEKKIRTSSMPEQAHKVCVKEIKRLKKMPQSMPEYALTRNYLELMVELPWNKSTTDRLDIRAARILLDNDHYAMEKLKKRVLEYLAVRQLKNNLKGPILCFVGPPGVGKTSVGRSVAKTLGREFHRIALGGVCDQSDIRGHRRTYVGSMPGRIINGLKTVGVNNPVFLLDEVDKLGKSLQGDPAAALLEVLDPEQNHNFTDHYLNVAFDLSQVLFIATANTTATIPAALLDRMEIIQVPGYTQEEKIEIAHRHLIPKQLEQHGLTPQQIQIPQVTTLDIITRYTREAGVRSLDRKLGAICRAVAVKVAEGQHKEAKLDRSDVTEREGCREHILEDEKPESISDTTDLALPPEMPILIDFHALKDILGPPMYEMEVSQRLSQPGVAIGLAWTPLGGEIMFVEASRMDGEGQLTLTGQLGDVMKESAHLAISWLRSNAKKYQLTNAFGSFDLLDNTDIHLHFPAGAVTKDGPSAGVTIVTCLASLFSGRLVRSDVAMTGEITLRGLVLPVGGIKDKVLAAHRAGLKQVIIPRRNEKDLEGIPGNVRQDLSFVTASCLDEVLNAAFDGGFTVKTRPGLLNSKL
inactive: saracatinib 0.006 | sotrastaurin 0.003 | alvocidib -0.029 | Tubastatin A 0.135 | [1] 0 | defactinib -0.12 | rucaparib 0.067 | [2] -0.079 | encorafenib 0.13 | [3] 0.007

ITPRIP (UniProt Q8IWB1)
inactive: saracatinib -0.028 | sotrastaurin 0.016 | alvocidib -0.116 | Tubastatin A 0.034 | [1] 0.011 | defactinib -0.037 | rucaparib 0.034 | [2] -0.084 | encorafenib -0.009 | [3] 0.013

LPGAT1 (UniProt Q92604)
inactive: saracatinib 0.111 | sotrastaurin -0.001 | alvocidib -0.011 | Tubastatin A 0.019 | [1] 0.073 | defactinib -0.184 | rucaparib 0.036 | [2] -0.187 | encorafenib 0.026 | [3] 0.015

KCT2 (UniProt Q8NC54)
inactive: saracatinib 0.027 | sotrastaurin 0.042 | alvocidib -0.095 | Tubastatin A -0.003 | [1] 0.096 | defactinib -0.088 | rucaparib -0.008 | [2] 0.031 | encorafenib 0.063 | [3] -0.036

KIF21A isoform 4 (UniProt Q7Z4S6)
inactive: saracatinib 0.001 | sotrastaurin -0.006 | alvocidib 0.134 | Tubastatin A 0.094 | [1] 0.001 | defactinib 0.016 | rucaparib 0.109 | [2] 0.077 | encorafenib 0.175 | [3] -0.072

IPO13 (UniProt O94829)
Chain of UniProt O94829 (O94829 whole entry, looked up): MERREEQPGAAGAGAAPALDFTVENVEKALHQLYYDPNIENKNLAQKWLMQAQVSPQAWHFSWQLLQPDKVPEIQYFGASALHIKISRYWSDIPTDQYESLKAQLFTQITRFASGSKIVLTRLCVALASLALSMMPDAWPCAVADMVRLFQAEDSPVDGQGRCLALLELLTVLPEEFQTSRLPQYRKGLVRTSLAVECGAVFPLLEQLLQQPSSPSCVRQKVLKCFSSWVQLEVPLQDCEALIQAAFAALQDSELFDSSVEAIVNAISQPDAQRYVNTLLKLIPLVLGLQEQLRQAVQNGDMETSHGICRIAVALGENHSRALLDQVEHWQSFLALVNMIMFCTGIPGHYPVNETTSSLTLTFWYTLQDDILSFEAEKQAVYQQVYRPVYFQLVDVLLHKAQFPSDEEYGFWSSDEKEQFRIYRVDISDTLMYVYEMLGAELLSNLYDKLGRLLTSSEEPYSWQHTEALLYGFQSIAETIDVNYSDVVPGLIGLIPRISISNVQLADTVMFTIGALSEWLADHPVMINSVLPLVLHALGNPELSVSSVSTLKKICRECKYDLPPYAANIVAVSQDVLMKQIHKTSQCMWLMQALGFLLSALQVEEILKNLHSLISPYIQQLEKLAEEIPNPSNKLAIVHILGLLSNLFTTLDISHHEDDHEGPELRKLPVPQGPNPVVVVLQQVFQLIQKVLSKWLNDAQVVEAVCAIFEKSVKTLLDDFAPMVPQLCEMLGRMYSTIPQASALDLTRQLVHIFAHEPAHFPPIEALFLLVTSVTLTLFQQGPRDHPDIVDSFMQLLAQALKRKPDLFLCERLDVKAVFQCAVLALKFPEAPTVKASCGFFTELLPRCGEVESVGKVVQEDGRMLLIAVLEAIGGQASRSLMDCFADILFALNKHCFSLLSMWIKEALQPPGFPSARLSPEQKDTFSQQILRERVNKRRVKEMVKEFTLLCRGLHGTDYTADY
inactive: saracatinib 0.111 | sotrastaurin -0.123 | alvocidib 0.013 | Tubastatin A -0.03 | [1] 0.001 | defactinib -0.04 | rucaparib -0.016 | [2] -0.109 | encorafenib 0.039 | [3] 0.033

MAPKAPK5 (UniProt Q8IW41)
inactive: saracatinib 0.008 | sotrastaurin -0.028 | alvocidib 0.062 | Tubastatin A 0.036 | [1] -0.02 | defactinib -0.032 | rucaparib 0.095 | [2] -0.039 | encorafenib -0.016 | [3] 0

KHDRBS1 (UniProt Q07666)
active: rucaparib 0.248
inactive: saracatinib 0.025 | sotrastaurin 0.018 | alvocidib 0.027 | Tubastatin A -0.006 | [1] 0 | defactinib 0.042 | [2] -0.009 | encorafenib -0.009 | [3] -0.05

LSS (UniProt P48449)
active: rucaparib 0.595
inactive: saracatinib 0.172 | sotrastaurin 0.016 | alvocidib -0.066 | Tubastatin A 0.103 | [1] -0.091 | defactinib -0.015 | [2] -0.001 | encorafenib 0.118 | [3] 0.074

LNPK (UniProt Q9C0E8)
inactive: saracatinib 0.085 | sotrastaurin 0.047 | alvocidib -0.006 | Tubastatin A -0.034 | [1] 0.012 | defactinib 0.009 | rucaparib -0.015 | [2] -0.045 | encorafenib -0.013 | [3] 0.039

LAMP2 (UniProt P13473)
inactive: saracatinib 0.078 | sotrastaurin 0.123 | alvocidib 0.056 | Tubastatin A -0.061 | [1] 0.105 | defactinib -0.047 | rucaparib -0.055 | [2] -0.088 | encorafenib -0.026 | [3] 0.062

KDM1A isoform 2 (UniProt O60341)
inactive: saracatinib -0.061 | sotrastaurin -0.139 | alvocidib -0.108 | Tubastatin A 0.127 | [1] -0.032 | defactinib -0.065 | rucaparib 0.14 | [2] 0.021 | encorafenib 0.052 | [3] -0.032

MAD2L1 (UniProt Q13257)
inactive: saracatinib 0.037 | sotrastaurin -0.056 | alvocidib -0.109 | Tubastatin A 0.01 | [1] 0.05 | defactinib -0.112 | rucaparib -0.058 | [2] -0.046 | encorafenib -0.007 | [3] -0.04

IGFBP2 (UniProt P18065)
inactive: saracatinib -0.049 | sotrastaurin 0.223 | alvocidib 0.212 | Tubastatin A -0.032 | [1] -0.06 | defactinib 0.134 | rucaparib 0.003 | [2] -0.148 | encorafenib 0.028 | [3] -0.053

IMMP1L (UniProt Q96LU5)
Chain of UniProt Q96LU5 (Q96LU5 whole entry, looked up): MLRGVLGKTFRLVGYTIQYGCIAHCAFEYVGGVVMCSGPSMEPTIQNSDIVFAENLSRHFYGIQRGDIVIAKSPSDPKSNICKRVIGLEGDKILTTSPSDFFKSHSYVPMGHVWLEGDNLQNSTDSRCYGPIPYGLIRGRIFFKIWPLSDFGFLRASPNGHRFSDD
inactive: saracatinib -0.041 | sotrastaurin -0.005 | alvocidib 0.039 | Tubastatin A -0.024 | [1] -0.01 | defactinib 0.011 | rucaparib -0.039 | [2] -0.102 | encorafenib -0.037 | [3] -0.027

KIF3A (UniProt Q9Y496)
inactive: saracatinib -0.102 | sotrastaurin -0.073 | alvocidib -0.02 | Tubastatin A -0.031 | [1] 0.085 | defactinib 0.013 | rucaparib 0.292 | [2] 0.037 | encorafenib 0.003 | [3] 0.005

KDELR2 (UniProt P33947)
inactive: saracatinib 0.094 | sotrastaurin 0.061 | alvocidib 0.018 | Tubastatin A -0.295 | [1] 0.04 | defactinib -0.004 | rucaparib -0.072 | [2] -0.058 | encorafenib -0.005 | [3] 0.023

MED1 (UniProt Q15648)
Chain of UniProt Q15648 (Q15648 whole entry, looked up): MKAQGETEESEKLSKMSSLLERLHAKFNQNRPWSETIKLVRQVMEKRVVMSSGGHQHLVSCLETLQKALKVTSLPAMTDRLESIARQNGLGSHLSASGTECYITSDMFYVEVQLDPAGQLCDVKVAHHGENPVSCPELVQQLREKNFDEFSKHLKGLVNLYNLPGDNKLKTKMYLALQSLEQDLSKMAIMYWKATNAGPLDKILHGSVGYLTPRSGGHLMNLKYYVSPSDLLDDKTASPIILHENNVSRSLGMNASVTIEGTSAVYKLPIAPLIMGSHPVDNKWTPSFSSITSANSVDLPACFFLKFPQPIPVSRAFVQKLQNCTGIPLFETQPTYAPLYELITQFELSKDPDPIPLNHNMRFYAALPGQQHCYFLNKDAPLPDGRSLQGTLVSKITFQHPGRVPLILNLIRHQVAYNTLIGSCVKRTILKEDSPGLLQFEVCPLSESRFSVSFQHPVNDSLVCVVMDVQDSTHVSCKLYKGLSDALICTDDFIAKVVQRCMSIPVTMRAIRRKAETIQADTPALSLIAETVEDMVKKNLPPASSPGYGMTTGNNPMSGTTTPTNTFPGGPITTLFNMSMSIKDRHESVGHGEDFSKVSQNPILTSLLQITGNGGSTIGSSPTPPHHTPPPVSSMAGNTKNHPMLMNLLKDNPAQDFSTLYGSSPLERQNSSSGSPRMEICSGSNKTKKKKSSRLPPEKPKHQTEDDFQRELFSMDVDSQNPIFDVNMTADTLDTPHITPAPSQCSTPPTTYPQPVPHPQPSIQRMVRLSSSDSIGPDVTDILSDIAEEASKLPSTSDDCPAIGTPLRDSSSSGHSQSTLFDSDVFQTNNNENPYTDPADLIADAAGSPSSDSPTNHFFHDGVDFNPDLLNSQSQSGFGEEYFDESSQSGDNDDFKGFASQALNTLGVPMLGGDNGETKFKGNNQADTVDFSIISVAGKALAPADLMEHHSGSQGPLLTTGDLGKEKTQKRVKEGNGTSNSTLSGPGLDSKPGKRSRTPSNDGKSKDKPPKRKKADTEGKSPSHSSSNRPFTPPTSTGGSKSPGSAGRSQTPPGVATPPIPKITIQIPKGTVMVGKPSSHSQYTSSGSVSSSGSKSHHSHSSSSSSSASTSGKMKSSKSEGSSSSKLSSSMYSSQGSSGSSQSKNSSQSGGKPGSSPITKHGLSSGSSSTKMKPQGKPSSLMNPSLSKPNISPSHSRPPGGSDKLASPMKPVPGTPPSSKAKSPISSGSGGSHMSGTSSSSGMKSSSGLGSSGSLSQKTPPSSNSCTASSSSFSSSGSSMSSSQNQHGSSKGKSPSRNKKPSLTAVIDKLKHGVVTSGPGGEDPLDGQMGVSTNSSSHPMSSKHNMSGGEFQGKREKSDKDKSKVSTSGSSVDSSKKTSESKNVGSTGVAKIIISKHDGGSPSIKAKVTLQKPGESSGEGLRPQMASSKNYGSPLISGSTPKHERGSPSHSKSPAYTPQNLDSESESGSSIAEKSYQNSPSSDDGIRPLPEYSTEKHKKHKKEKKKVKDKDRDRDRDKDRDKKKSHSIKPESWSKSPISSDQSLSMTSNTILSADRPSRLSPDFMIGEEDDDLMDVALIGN
inactive: saracatinib 0.001 | sotrastaurin -0.092 | alvocidib -0.11 | Tubastatin A -0.025 | [1] 0.042 | defactinib -0.005 | rucaparib 0.067 | [2] -0.045 | encorafenib 0.009 | [3] 0.033

MAPK14 (UniProt Q16539)
inactive: saracatinib 0.261 | sotrastaurin 0.001 | alvocidib 0.014 | Tubastatin A 0.074 | [1] 0.546 | defactinib -0.137 | rucaparib -0.02 | [2] -0.03 | encorafenib 0.684 | [3] -0.055

MAPK8 isoform 3 (UniProt P45983)
inactive: saracatinib -0.006 | sotrastaurin 0.052 | alvocidib 0.087 | Tubastatin A 0.009 | defactinib -0.009 | rucaparib 0.031 | [2] -0.07 | encorafenib 0.029 | [3] -0.029
active: [1] 0.942

MCU (UniProt Q8NE86)
inactive: saracatinib 0.039 | sotrastaurin -0.028 | alvocidib -0.08 | Tubastatin A 0.036 | [1] 0.013 | defactinib -0.043 | rucaparib -0.032 | [2] -0.014 | encorafenib -0.017 | [3] -0.032

IWS1 (UniProt Q96ST2)
active: alvocidib 0.336
inactive: saracatinib -0.042 | sotrastaurin 0.021 | Tubastatin A 0.04 | [1] -0.054 | defactinib 0.035 | rucaparib 0.032 | [2] -0.034 | encorafenib -0.1 | [3] -0.127

KEAP1 (UniProt Q14145)
inactive: saracatinib -0.009 | sotrastaurin -0.119 | alvocidib 0.02 | Tubastatin A -0.035 | [1] 0.054 | defactinib -0.045 | rucaparib 0.116 | [2] -0.015 | encorafenib 0.059 | [3] -0.003

LIMA1 isoform 4 (UniProt Q9UHB6)
Chain of UniProt Q9UHB6 (Q9UHB6 whole entry, looked up): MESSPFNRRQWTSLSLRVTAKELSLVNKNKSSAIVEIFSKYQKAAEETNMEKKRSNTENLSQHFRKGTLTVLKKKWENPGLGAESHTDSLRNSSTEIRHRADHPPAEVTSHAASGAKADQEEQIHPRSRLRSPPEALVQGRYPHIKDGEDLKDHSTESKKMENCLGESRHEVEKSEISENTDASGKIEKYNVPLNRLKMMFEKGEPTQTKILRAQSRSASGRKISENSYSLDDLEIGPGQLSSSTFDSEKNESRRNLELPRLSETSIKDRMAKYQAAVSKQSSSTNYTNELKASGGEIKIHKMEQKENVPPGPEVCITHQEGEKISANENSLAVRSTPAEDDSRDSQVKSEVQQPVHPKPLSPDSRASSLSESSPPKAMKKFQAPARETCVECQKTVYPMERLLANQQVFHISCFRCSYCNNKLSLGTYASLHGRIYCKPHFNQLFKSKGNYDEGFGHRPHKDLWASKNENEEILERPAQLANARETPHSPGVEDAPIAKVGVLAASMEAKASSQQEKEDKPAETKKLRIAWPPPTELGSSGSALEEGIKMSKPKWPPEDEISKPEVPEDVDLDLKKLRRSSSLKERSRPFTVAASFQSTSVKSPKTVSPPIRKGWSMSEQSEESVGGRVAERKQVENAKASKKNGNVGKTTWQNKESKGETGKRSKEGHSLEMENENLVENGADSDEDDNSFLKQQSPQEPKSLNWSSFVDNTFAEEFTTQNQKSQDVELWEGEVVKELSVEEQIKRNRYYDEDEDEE
inactive: saracatinib 0.046 | sotrastaurin -0.109 | alvocidib 0.111 | Tubastatin A 0.014 | [1] -0.033 | defactinib -0.015 | rucaparib 0.074 | [2] -0.089 | encorafenib 0.017 | [3] 0.01

LIAS (UniProt O43766)
inactive: saracatinib 0.049 | alvocidib 0.065 | Tubastatin A -0.056 | [1] 0.029 | defactinib 0.018 | rucaparib 0.017 | [2] -0.027 | encorafenib 0 | [3] 0.022
active: sotrastaurin 0.271

LARP7 isoform 3 (UniProt Q4G0J3)
Chain of UniProt Q4G0J3 (Q4G0J3 whole entry, looked up): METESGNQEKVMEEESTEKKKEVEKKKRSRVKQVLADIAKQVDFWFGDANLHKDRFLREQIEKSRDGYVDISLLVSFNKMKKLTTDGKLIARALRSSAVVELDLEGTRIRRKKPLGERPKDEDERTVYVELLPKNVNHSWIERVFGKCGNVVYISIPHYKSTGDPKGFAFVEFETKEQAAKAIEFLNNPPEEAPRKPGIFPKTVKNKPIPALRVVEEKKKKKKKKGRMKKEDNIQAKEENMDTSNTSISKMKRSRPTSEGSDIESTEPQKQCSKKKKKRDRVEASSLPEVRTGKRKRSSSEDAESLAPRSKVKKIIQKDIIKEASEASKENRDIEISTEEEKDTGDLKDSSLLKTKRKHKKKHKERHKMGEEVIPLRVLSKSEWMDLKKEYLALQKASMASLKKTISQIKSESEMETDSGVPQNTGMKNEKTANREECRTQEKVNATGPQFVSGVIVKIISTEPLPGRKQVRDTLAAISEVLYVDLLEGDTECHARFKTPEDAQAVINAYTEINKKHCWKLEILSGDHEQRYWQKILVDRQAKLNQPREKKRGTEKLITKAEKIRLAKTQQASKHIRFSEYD
active: alvocidib -0.234 | defactinib -0.328
inactive: saracatinib 0.015 | sotrastaurin -0.076 | Tubastatin A -0.002 | [1] -0.04 | rucaparib -0.164 | [2] 0.003 | encorafenib 0.034 | [3] -0.019

LTV1 (UniProt Q96GA3)
inactive: saracatinib -0.09 | sotrastaurin -0.037 | alvocidib 0.151 | Tubastatin A 0.16 | [1] 0.083 | defactinib 0.145 | rucaparib 0.074 | [2] 0.081 | encorafenib 0.109 | [3] -0.061

KIF2C (UniProt Q99661)
inactive: saracatinib 0.003 | sotrastaurin -0.048 | alvocidib -0.019 | Tubastatin A 0.024 | [1] -0.017 | defactinib -0.051 | rucaparib 0.019 | [2] 0.064 | encorafenib 0.142 | [3] -0.092

ILVBL (UniProt A1L0T0)
inactive: saracatinib -0.022 | sotrastaurin 0.135 | alvocidib -0.162 | Tubastatin A -0.02 | [1] 0.002 | defactinib -0.054 | rucaparib -0.024 | [2] 0.052 | encorafenib 0.059 | [3] 0.019
